Consider 97 molecules from PubChem BioAssay AID2314 (National Center for Advancing Translational Sciences (NCATS), 2010).

Among all 300,000 compounds or so, about 37,000 (12%) were called active. This is one part of a sample in which actives are shown more often than they occur. Rule as the data show it: active = max response mostly above about 13% (no sharp cut-off); inactive = mostly below about 14%.

This assay in a line: Cycloheximide Counterscreen for Small Molecule Inhibitors of Shiga Toxin. Also: read at 38.3 µM for the half of the compounds with a filed dose; 0% is about no effect. The settings on record: cell reporter, cycloheximide protein synthesis inhibition counterscreen; hits give high values.
Consider `CN(C)Cc1ccc(F)cc1Sc1cc(Cl)ccc1Cl`, for which the max response is -1.42% (inactive). The value for `CC(C)C(=O)Nc1ccc2c(c1)oc1ccccc12` was 67% (active); that for `COc1cc(/C(=C/c2ccccc2)c2ccccc2)c2c(c1)oc1ccccc12` was -1.79% (inactive).

Turning to `COc1ccc(O)c(C(=O)c2cnc3c(c2)c(-c2ccc(F)cc2)c(C#N)c(=O)n3C)c1`, the max response was 11.3% (inactive).

Take `CCc1cc2c(=O)c(-c3ccon3)c(N)oc2cc1OC`: the max response is 40.8% (active). The value for `CCCCOC(=O)Nc1nnc(CC(=O)NCc2ccccc2)s1` was -2.89% (inactive); that for `COc1ccccc1N1CCN(S(=O)(=O)c2ccc3c(c2)NC(=O)CS3)CC1` was 5.75% (inactive). On to `O=C(Nc1nnc(S(=O)(=O)N2CCOCC2)s1)c1cccc(Br)c1`, for which the max response is 7.79% (inactive).

Consider `Cc1cc(NC(=O)c2ccccc2C)no1`, for which the max response is 32.6% (active). The figure for `CCOC(=O)N1CCN(C(=O)c2ccc3c(=O)n(CCc4ccc(OC)c(OC)c4)c(=O)[nH]c3c2)CC1` is 2.53% (inactive). On to `CC1CCN(c2ccc(C(=O)NCc3ccc4c(c3)OCO4)cc2[N+](=O)[O-])CC1`, for which the max response is -5.58% (inactive).

`O=C(NC1CC1)C(Cc1ccccc1)NS(=O)(=O)c1ccccc1F` (configuration not stated): the max response was -2.2% (inactive). Regarding `O=C(Nc1nnc(CCOCCOCCc2nnc(NC(=O)c3ccco3)s2)s1)c1ccco1`, the max response is -1.29% (inactive). The value for `O=C(CSCc1ccc(Cl)cc1)N1CCCCC1` was 44.9% (active). As to `OCCNc1nc2ccccc2n1-c1ncnc2sc3c(c12)CCC3`, the max response was -6.62% (inactive). For the molecule `Cc1ccc(C2SCC(=O)N2c2ccccc2)cc1` (configuration not stated), the max response was 16.9% (active). As to `Cc1cc(-n2nc(C)cc2C)n2nc(C)c(-c3ccccc3)c2n1`, the max response was -1.22% (inactive). As for `CC(C)/C=N/NC(=O)c1cc(Br)ccc1O`, the max response is 9.21% (inactive). As to `Cc1cc(C)cc(C(=O)NC(CC(N)=O)c2ccc(N3CCC(N4CCCCC4)CC3)c([N+](=O)[O-])c2)c1` (configuration not stated), the max response is -1.84% (inactive). In the case of `Cc1cc(NC(=O)Nc2c[nH]c(=O)[nH]c2=O)ccc1Br`, the max response is 9% (inactive). The figure for `O=C(NCc1ccco1)C(c1ccncc1)N(C(=O)Cn1nnc2ccccc21)c1ccccc1` (configuration not stated) is -1.7% (inactive); for `CC(=O)Nc1ccc(NC(=S)NC(=O)c2ccc([N+](=O)[O-])c(C)c2)cc1` it is 17.1% (active); for `COC(=O)c1ccc(NC(=O)c2cc3c(CO)cnc(C)c3oc2=Nc2cccc(C(N)=O)c2)cc1` it is -3.69% (inactive). On to `COc1ccc(/C=N/NC(=O)Nc2ccc3nsnc3c2)c(OC)c1`, for which the max response was -1.93% (inactive). The value for `CC(=O)c1ccc2c(c1)OCCOCCOc1ccc(C(C)=O)cc1OCCOCCO2` was 0.857% (inactive). The figure for `COc1ccc(C(=O)CC2C(=O)N(C)C(=O)N(C)C2=O)cc1` is 4.98% (inactive); for `Cn1cc(C(=O)c2ccc(Cl)cc2Cl)cc1C(=O)NN` it is -5.78% (inactive). Regarding `Clc1ccccc1CSc1nnc(-c2ccco2)c(-c2ccco2)n1`, the max response is 8.29% (inactive).

`O=c1cc(CCl)nc2scc(-c3ccccc3)n12`: the max response was 3.02% (inactive). The figure for `COc1ccccc1CC(=O)Nc1ccc(F)cc1F` is -2.45% (inactive); for `O=C(c1ccc2nc(N3CCOCC3)sc2c1)N1CCN(c2ccc(Cl)cc2)CC1` it is 1.7% (inactive); for `CCNc1nc(Oc2ccc(C(=O)OC)cc2)nc(N2CCOCC2)n1` it is -3.34% (inactive).

Take `COc1ccc2c(c1OC)C(=O)N(c1ccc(O)cc1)C2`: the max response was 18.3% (active). The value for `Cc1cccc(COc2ccccc2/C=N/Nc2ccc([N+](=O)[O-])cc2)c1` was -0.989% (inactive). The figure for `Cc1cc(C)n2nc(C(=O)N(C)C(c3ccccc3)c3ccccc3)nc2n1` is -3.94% (inactive); for `CC(=O)c1c(C)[nH]c(C(=O)Nc2cc(S(=O)(=O)N(C)C)ccc2C)c1C` it is 6.78% (inactive). `O=C(O)/C=C/C(=O)Nc1ccc(F)cc1F`: the max response is 7.97% (inactive). The figure for `Nc1cc(N)nc(SCc2cccc(F)c2)n1` is 45.9% (active); for `NS(=O)(=O)c1ccc(CNC(=O)c2cccc(Oc3ccccc3)c2)cc1` it is 1.56% (inactive); for `Cc1ccc(CNC(=O)c2cccnc2Cl)cc1` it is 6.44% (inactive). As for `CCOc1ccccc1N1CCN(C(=S)Nc2ccc(S(N)(=O)=O)cc2)CC1`, the max response is -1.52% (inactive). The value for `COc1cc(NS(=O)(=O)c2ccc(NC(=O)c3ccc([N+](=O)[O-])cc3)cc2)ncn1` was -2.23% (inactive); that for `CCCn1nnc2sc3c(c2c1=O)CCC(C)C3` (configuration not stated) was 35.5% (active). The figure for `CC(=O)Oc1ccccc1C1=NN(C(C)=O)C(c2ccccc2)C1` (configuration not stated) is 9.57% (inactive); for `COc1cc2c(cc1OC)CN(C(=O)c1cc(S(=O)(=O)N3CCCCC3)ccc1Cl)CC2` it is 11.1% (inactive); for `COC(=O)c1ccc(CSc2ccc3nnc(-c4ccccc4)n3n2)o1` it is 15.3% (inactive). On to `O=C(CN(C(=O)c1nsc(Cl)c1Cl)c1cccc(F)c1)NC1CCCC1`, for which the max response was -1.97% (inactive). The figure for `COc1ccc(Oc2coc3cc(OC(=O)c4cncc(Br)c4)ccc3c2=O)cc1` is 5.74% (inactive); for `Cc1cccc(C)c1NC(=O)CSc1nc2c([nH]1)c(=O)n(C)c(=O)n2C` it is -6.42% (inactive); for `CC(C)NC(=O)C(=O)N/N=C/c1ccco1` it is 6.82% (inactive).

With `COc1ccc(Cl)cc1NC(=O)CN(C)C(=O)CNC(=O)C12CC3CC(CC(C3)C1)C2`, the max response was 6.85% (inactive).

As for `Cn1c(CN2CCOCC2)nc2cc(NC(=O)c3ccc(Cl)cc3)ccc21`, the max response was 32.5% (active). The value for `O=C(Nc1ccc2c(c1)OCCO2)C1CCCN(c2ncccn2)C1` (configuration not stated) was 22% (active). `NC(=O)c1cc(S(=O)(=O)NCCCc2ccco2)cs1`: the max response is -2.26% (inactive). The figure for `CC(=O)NS(=O)(=O)c1ccc(N/C(N)=N/c2nc(C)cc(C)n2)cc1` is -0.472% (inactive); for `Cc1cccc(N=C2NN=C(c3c[nH]c4ccccc34)CS2)c1` it is 25.2% (active). Regarding `Cc1ccsc1/C=C1\SC(N2CCOCC2)=NC1=O`, the max response was 32.7% (active). Consider `COc1ccc(CNC(=O)C(=O)NCC2OCCN2C(=O)c2ccc(OC)cc2)cc1` (configuration not stated), for which the max response is -1.12% (inactive). Turning to `CC1CCC(NC(=O)c2ccc(N3CCCC3=O)cc2)CC1` (configuration not stated), the max response is 40.8% (active). The figure for `Cc1ccccc1Nc1scc(-c2ccc(Br)cc2)[n+]1-c1ccccc1C` is 12.1% (inactive); for `Oc1ccccc1CN1CCN(C(c2ccccc2)c2ccccc2)CC1` it is 2.23% (inactive); for `COCCCNC(=O)/C=C/c1ccc(OCc2c(F)cccc2Cl)cc1` it is -7.84% (inactive). The value for `O=C(CN1CCSCC1)N/N=C/c1ccc(Cl)cc1` was 11.3% (inactive); that for `COC(=O)C(CC(C)C)NS(=O)(=O)c1cc(Br)ccc1Br` (configuration not stated) was -8.13% (inactive); that for `Cc1ccc(Cl)c(NC(=O)CN2CCN(C=O)CC2)c1` was 5.32% (inactive). For the molecule `COc1ccc(C(=O)Nc2ccc3c(c2)OCO3)cc1OC`, the max response is 57.2% (active).

For `COc1ccc(C2/C(=C(/O)c3ccccc3)C(=O)C(=O)N2C)c(OC)c1` (configuration not stated), the max response was 5.88% (inactive).

Turning to `CCOc1cccc(C(=O)Nc2cnn(Cc3ccccc3)c2)c1`, the max response is 8.38% (inactive). The value for `COc1cc(/C=C(\C#N)c2nc3c(s2)CC(C)CC3)ccc1O` (configuration not stated) was 26.5% (active). As to `COc1ccc(OC)c(C(=O)NC(CC(N)=O)c2ccc(N3CCC(N4CCCCC4)CC3)c([N+](=O)[O-])c2)c1` (configuration not stated), the max response was 4.9% (inactive). The figure for `CC(C)(C)N(Cc1ccccc1)C(=O)c1ccncc1` is -0.936% (inactive). Take `CCOc1cc(C2C(C(=O)c3ccco3)=C(O)C(=O)N2Cc2ccccc2)ccc1O` (configuration not stated): the max response is 4.82% (inactive).

With `Cc1cc(C)nc(N/N=C/c2ccc([N+](=O)[O-])o2)n1`, the max response was 0.645% (inactive). The value for `O=C(NNC(=O)c1ccc(Cl)cc1Cl)c1cccs1` was 47.6% (active); that for `CCNCCC(=O)N1c2ccccc2Sc2ccc(NC(=O)OCC)cc21` was -6.47% (inactive); that for `CCOc1ccc(/C=N/Nc2nncc(-c3ccccc3)n2)cc1OC` was 5.88% (inactive). With `Cc1cc(C)nc(NS(=O)(=O)c2ccc(N/C=C\C(=O)c3cccs3)cc2)n1`, the max response is 36.2% (active). The value for `COc1ccc(/C=C/C(=O)N2CCCC2)cc1OC` was 5.12% (inactive). The figure for `C/C(=N\NC(=O)OC(C)(C)C)c1ccc[nH]1` is 42.4% (active).

Consider `CCOC(=O)c1c(C)[nH]c2c1-c1ccccc1C(=O)C2=O`, for which the max response was 12.4% (inactive).

Take `CCN(CC)S(=O)(=O)c1ccc(-c2cn3ccc(C)cc3n2)cc1`: the max response was 45.6% (active).

`COc1c(O)ccc2c1CN1CCc3cc4c(cc3C1C2)OCO4` (configuration not stated): the max response was -3.13% (inactive).

Consider `CCOc1ccc2nc(NCCNS(=O)(=O)c3ccccc3)c(C#N)cc2c1`, for which the max response is 25.7% (active). As for `COc1ccc(CCNc2nc(-c3cccc(NC(C)=O)c3)cs2)cc1OC`, the max response was 10.5% (inactive). The value for `COc1ccc(N2CCN(C(=O)c3ccccc3NC(=O)C3=C(C)OCCS3)CC2)cc1` was -5.37% (inactive); that for `O=C(COc1ccccc1[N+](=O)[O-])NC1CC1` was 1.49% (inactive); that for `OC1CCCN(c2ncnc3c2nnn3Cc2c(F)cccc2Cl)C1` (configuration not stated) was 7.82% (inactive). With `Cn1c(=O)c2c(nc(NCCNC(=O)c3ccco3)n2Cc2ccccc2F)n(C)c1=O`, the max response is -1.04% (inactive). As for `Cn1c(N2CCOCC2)c(C=O)c2ccccc21`, the max response is -2.7% (inactive). `O=[N+]([O-])c1ccc(N=Cc2c(O)ccc3ccccc23)cc1`: the max response was -1.91% (inactive). For the molecule `O=C(CN1CCN(c2ccc(Cl)cc2)CC1)N1CCCC1`, the max response is 6.76% (inactive). The value for `S=c1[nH]nc(-c2cccs2)n1/N=C/c1cccs1` was 8.89% (inactive).

With `CC(CCc1ccccc1)NC(=O)COC(=O)c1ccc(F)cc1` (configuration not stated), the max response is -6.34% (inactive). The value for `O=C(COC(=O)CNC(=O)c1ccccc1F)NCC(F)(F)F` was -1.02% (inactive); that for `O=C(N/N=C/c1ccccn1)C12CC3CC(CC(C3)C1)C2` was 14.7% (active); that for `Cc1ccc(-c2c3c(=O)n(C)c(=O)n(C)c3cn2-n2cnnc2)cc1` was 0.742% (inactive). `CC(C)(C)[Si](OCC[C@@H]1C[C@@]1(C)[C@@H](NP(=O)(c1ccccc1)c1ccccc1)c1ccccc1)(c1ccccc1)c1ccccc1`: the max response is -2.22% (inactive).
